Experimental findings from PubChem BioAssay (NCI) are described below.

Holding throughout (experiment): NCI-60 one-dose screen, 48 h (100 = growth as untreated, 0 = no growth, -100 = all killed)
Common to all, as to conditions: 10 µM unless noted

Assay [1] relates to NCI-H23 lung.
For assay [2], the system named is NCI-H226 lung.
Assay [3] relates to NCI-H322M lung.
Assay [4] has as its system HOP-62 NSCLC.
In assay [5] the test system is NCI-H460 lung.
Assay [6] relates to NCI-H522 lung.
Assay [7] has as its system A549/ATCC NSCLC.
Assay [8] has as its system 786-0 renal.
The test system of assay [9] is COLO 205 colon.
Assay [10] deals with DU-145 prostate.
Assay [11] deals with K-562 leukemia.
Assay [12] deals with MALME-3M melanoma.
The test system of assay [13] is MDA-MB-231 breast.
Assay [14] concerns RXF 393 renal.
Assay [15] concerns SF-268 CNS.
The subject of assay [16] is SF-295 CNS.
For assay [17], the system named is SF-539 CNS.
For assay [18], the system named is UACC-257 melanoma.
Assay [19] deals with M14 melanoma.

About 83,000 compounds went through this panel and 20% of them were active in at least one assay; those are over-represented in the sample as a whole.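 Results are percent growth after 48 hours of single-concentration exposure. 100 means growth as in untreated cells, lower positive values show inhibition; negative values down to -100 show cell death.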 Values without a mark were called inactive. Active and inactive are the calls of the source. The calls were made as follows: active = growth percent below 10; inactive = the rest.

As to `CC(=O)N1N=C(c2cccc(-n3cccc3)c2)CC1c1cccc(F)c1` (configuration not stated), the growth in assay [1] is 82.1%; in assay [2], 94.5%; in [3], 90.3%; in [4], 109%; in [5], 107%; in assay [6], 94.8%. Further, the growth in [7] is 95.2%; in assay [8], 102%; in [9], 104%; in assay [10], 114%; in assay [11], 99.9%; in assay [12], 88.3%. Further, the growth is 94.8% in [13]; 86.1% in [14]; 113% in [15]; 107% in [16]; 101% in [17]; 104% in assay [18]. Besides, in [19], the growth is 97.6%.

As to `Cc1cc(C)cc(C(=O)Nc2cccc(C#Cc3cccc4[nH]nc(N)c34)c2)c1`, the growth is 76.6% in assay [1]; 67.3% in assay [2]; 88.4% in [3]; 67% in assay [4]; 50.7% in assay [5]; 23.6% in assay [6]. The growth in assay [7] is 54.8%; in assay [8], 89.9%; in assay [9], 77.9%; in assay [10], 71.9%; in assay [11] it was 9.8% (active); in [12] it was 86.2%. Besides, the growth in assay [13] was 40%; in [14] it was -10.9% (active); in assay [15], 55%; in [16] it was 65%; in assay [17], 38.6%; in [18], 90.7%. In addition, in assay [19], the growth was 43.5%.

As to `CCCn1cnc2c(c1=N)C(c1ccc(Cl)cc1)c1sc3c(CC)cccc3c1O2` (configuration not stated), the growth in assay [1] is 19.2%; in assay [2], 57.7%; in [3] it was 45.8%; in assay [4], 31.1%; in [5], 7.5% (active); in assay [6], -25.7% (active). Moreover, the growth in assay [7] was 30.4%; in assay [8] it was 30%; in [9] it was -14.3% (active); in assay [10] it was 13.7%; in assay [11], 11.3%; in assay [12], 55.6%. Moreover, the growth in assay [13] is 30.8%; in assay [14], -22.5% (active); in [15], 45.4%; in [16] it was -12.8% (active); in assay [17] it was -19.7% (active); in assay [18], 83.9%. The growth in assay [19] was 2.63% (active).

For the molecule `Nc1nc(-c2cccc([N+](=O)[O-])c2)c(N=Nc2ccc(Br)cc2)s1`, the growth in [1] is -65% (active); in [2], -39.2% (active); in assay [3], -25.4% (active); in assay [4], -68.1% (active); in assay [5], -61% (active); in assay [6], -48.6% (active). In addition, the growth was -20.3% (active) in assay [7]; -96.4% (active) in assay [8]; -2.36% (active) in [9]; -41.2% (active) in assay [10]; 16.6% in assay [11]; -62% (active) in [12]. Moreover, the growth is -46.6% (active) in assay [13]; -92.3% (active) in [14]; 26.2% in [15]; -65.4% (active) in [16]; -98% (active) in assay [17]; 0.3% (active) in [18]. Besides, the growth in assay [19] is -75.4% (active).

Turning to `CCCn1cnc2c(c1=N)C(c1ccc(Cl)cc1)c1sc3c(C)cccc3c1O2` (configuration not stated), the growth in [1] was 20.5%; in assay [2], 62%; in assay [3], 43.8%; in [4], 44.2%; in [5] it was 9.41% (active); in assay [6] it was -5.59% (active). Further, the growth is 29.1% in assay [7]; 33.8% in [8]; 1.53% (active) in assay [9]; 19.7% in assay [10]; 7.73% (active) in [11]; 59.5% in assay [12]. The growth in assay [13] was 28.6%; in assay [14], -4.19% (active); in assay [15] it was 41.1%; in assay [16], -6.66% (active); in assay [17], -21.1% (active); in assay [18], 86.5%. In addition, in assay [19], the growth is 8.06% (active).

For the molecule `Cc1ccc(N2C(=O)/C(=C/C=C/c3ccco3)SC2=S)cc1`, the growth in assay [1] is 98.9%; in assay [2] it was 102%; in assay [3], 96.4%; in assay [4] it was 95.9%; in assay [5], 88.9%; in [6], 81.8%. The growth was 86.3% in assay [7]; 104% in assay [8]; 94.3% in assay [9]; 100% in assay [10]; 61.2% in assay [11]; 91.4% in assay [12]. For the same molecule, the growth in assay [13] is 94.9%; in assay [14], 74.6%; in assay [15], 105%; in assay [16], 99.1%; in assay [17], 101%; in assay [18], 88.3%. The growth in [19] is 103%.

For the molecule `CN1c2ccccc2Sc2cc(C=C(C#N)C#N)ccc21`, the growth in assay [1] is 89.3%; in assay [2], -31.4% (active); in assay [3] it was 97.3%; in assay [4], 90.4%; in assay [5], 97.9%; in assay [6], 91.8%. Moreover, the growth is 98% in assay [7]; 105% in assay [8]; 108% in [9]; 110% in assay [10]; 101% in [11]; 98.3% in assay [12]. Moreover, the growth in assay [13] was 92.3%; in assay [14], 92.1%; in [15], 105%; in assay [16], 103%; in [17] it was 101%; in [18], 97.5%. In [19], the growth was 96%.

As for `CNC(=O)c1cc(Oc2ccc3nc(NC(=O)c4cc(N5CCOCC5)cc(C(F)(F)F)c4)sc3c2)ccn1`, the growth in [1] is 88.2%; in assay [2], 85.4%; in assay [3], 89.4%; in [4], 89.3%; in assay [5] it was 67.5%; in assay [6], 81.6%. The growth was 68.5% in assay [7]; 80.3% in [8]; 94% in assay [9]; 86.1% in assay [10]; 67.2% in assay [11]; 87.1% in assay [12]. For the same molecule, the growth in assay [13] was 76.2%; in [14] it was -9.02% (active); in [15], 86%; in assay [16], 44.6%; in [17] it was 91.5%; in [18] it was 82.4%. Moreover, the growth in assay [19] was 77.5%.
